APE1 inh-1 = blocks human APE1 abasic DNA cleavage; AID 2517; Potency, µM (doses to about 65.8 µM), inactives show at the top dose activity change, negative = inhibition, most hits filed as inhibitors; recombinant APE1, TAMRA/BHQ-2 abasic DNA cleavage fluorescence; hit rate 0.35% among 350,000; P27695;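 note: plate controls were vehicle for no effect and reference inhibitor for full effect; nearly all actives have a fitted effect of over 55% in size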
Target sequence (P27695 whole entry, looked up): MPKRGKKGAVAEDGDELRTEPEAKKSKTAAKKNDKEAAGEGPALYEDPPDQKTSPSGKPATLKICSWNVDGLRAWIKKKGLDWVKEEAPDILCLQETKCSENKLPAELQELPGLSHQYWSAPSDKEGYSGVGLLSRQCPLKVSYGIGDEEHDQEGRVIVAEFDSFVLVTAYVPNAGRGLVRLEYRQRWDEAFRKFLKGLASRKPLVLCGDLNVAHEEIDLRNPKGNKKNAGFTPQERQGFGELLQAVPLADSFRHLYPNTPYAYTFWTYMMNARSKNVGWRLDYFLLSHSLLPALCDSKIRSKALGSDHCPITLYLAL
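0.75 nM APE1 + cpd, 15 min RT; start w/ 50 nM TAMRA/BHQ-2 THF-abasic dsDNA; kinetic fluor 525/598 nm ×3 reads @60 s; Δ(read3−read1); normalized to DMSO and NSC13755 control wells.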
RECQ1 inh-1 = inhibitors of human RECQ1 DNA helicase; P46063; RECQ1 DNA unwinding, red fluorescence kinetic read; Potency, µM (series often up to 57.3 µM), inactives show at the highest dose activity, negative = inhibition, most hits filed as inhibitors; hit rate 0.54% among 240,000; AID 2549;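 note: plate controls were vehicle for no effect and no enzyme for full effect; nearly all actives have a fitted effect of over 30% in size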
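RECQ1T1 50 nM; forked duplex (20 bp + 30-nt ss tails) 200 nM, ATP 2 mM final; pH 8.0, 2 mM MgCl2, 2.5 ug/ml poly(dI-dC); 15 min compound preincubation; discontinuous kinetic read over 2 h at RT.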
FEN1 inhibitor = inhibitors of human flap endonuclease 1. Recombinant FEN1 flap cleavage, fluorescence, 15 min. Potency, µM (titrated, usually from 114 µM), without a hit: at the top dose activity change, negative = inhibition, most hits filed as inhibitors. hit rate 0.35% among 390,000. AID 588795; note: nearly all actives have a fitted effect of over 65% in size
Target sequence (P39748 whole entry, looked up): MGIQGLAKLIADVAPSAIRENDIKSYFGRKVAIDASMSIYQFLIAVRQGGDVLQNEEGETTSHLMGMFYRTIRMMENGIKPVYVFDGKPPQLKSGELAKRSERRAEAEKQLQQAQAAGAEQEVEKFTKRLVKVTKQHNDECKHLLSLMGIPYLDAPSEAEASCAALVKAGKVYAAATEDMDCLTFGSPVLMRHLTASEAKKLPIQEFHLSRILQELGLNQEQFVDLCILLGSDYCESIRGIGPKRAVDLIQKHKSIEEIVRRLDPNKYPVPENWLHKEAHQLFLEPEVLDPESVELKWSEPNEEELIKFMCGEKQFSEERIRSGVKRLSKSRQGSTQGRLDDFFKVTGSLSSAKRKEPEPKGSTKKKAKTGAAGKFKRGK
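Read-out was taken twice, immediately and after 15 min, following addition of 50 nM substrate to 10 nM FEN1 that had sat with test compound for 15 min at room temperature. Curves came from a four-parameter Hill model.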
WRN inhibitor = blocks human WRN helicase; Potency, µM (top dose mostly 114 µM), for inactives: at the top dose activity change, negative = inhibition, actives largely listed as inhibitors; hit rate 0.46% among 360,000; Q14191; AID 651768; WRN helicase unwinding, fluorescent forked duplex, kinetic; note: nearly all actives have a fitted effect of over 55% in size
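Kinetic red-fluorescence monitoring (525/598 nm) tracks WRN helicase activity after 100 nM fluorophore-quencher forked duplex and 2 mM ATP are added to 20 nM enzyme pretreated 15 min at room temperature with compound.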
BLM inh-1 = blocks DNA unwinding by human BLM helicase; AID 2528; Potency, µM (highest dose often 56.1 µM), for inactives: at the highest dose activity change, negative = inhibition, usual class: inhibitors; recombinant BLM DNA unwinding, fluorescence dequenching; P54132; hit rate 0.2% among 350,000;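 note: plate controls were vehicle for no effect and no enzyme for full effect; nearly all actives have a fitted effect of over 35% in size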
APE1 dye cs = counter-screen for APE1 inhibitors: DNA dye displacement; AID 2564; DNA fluorescent dye displacement counterscreen, fluorescence; shares compounds with APE1 inh-1; Potency, µM (titrated, usually from 28.5 µM), without a hit: at the top dose activity change, negative = inhibition, actives largely listed as inhibitors; hit rate 7% among 480;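 note: loss of thiazole orange fluorescence as the dye is displaced from duplex DNA; 0% = ThO with dsDNA and no compound and -100% = ThO without dsDNA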
EndoIV counter = counter-screen for APE1 inhibitors: inhibitors of E. coli endonuclease IV. shares compounds with APE1 inh-1. E. coli Endo IV, fluorogenic AP-site DNA cleavage. Potency, µM (titrated, usually from 27.1 µM), inactives show at the highest dose activity change, negative = inhibition, most hits filed as inhibitors. hit rate 4% among 560. AID 2565;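 note: plate controls were uninhibited enzyme wells for no effect and no enzyme buffer wells for full effect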
APE1 inh-2 = confirmation of inhibitors of human APE1 endonuclease. shares compounds with APE1 inh-1. purified APE1, fluorogenic abasic-site DNA cleavage. Potency, µM (titrated, usually from 57.1 µM), without a hit: top-dose activity change, negative = inhibition, most hits filed as inhibitors. hit rate 44% among 750. AID 2572; note: nearly all actives have a fitted effect of over 30% in size
APE1 FP inh = compounds that displace a DNA probe from human APE1; shares compounds with APE1 inh-1; APE1 binding to TAMRA-labelled double-stranded DNA, fluorescence polarization displacement; Potency, µM (series often up to 28.5 µM), inactives show at the top dose activity, negative = inhibition, usual class: inhibitors; hit rate 7% among 480
BLM inh-2 = confirmation of inhibitors of human Bloom syndrome helicase BLM; shares compounds with BLM inh-1; BLM DNA unwinding, fluorescence quenching, biochemical; Potency, µM, for the others: max response, negative = inhibition, actives largely listed as inhibitors; hit rate 40% among 220; AID 2585;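 note: strand separation dequenches TAMRA so unwinding raises red fluorescence; series mostly up to about 69 µM; nearly all actives have a fitted effect of over 45% in size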
RECQ1 conf = confirmation of human RECQ1 helicase inhibitors; shares compounds with RECQ1 inh-1; RECQ1 helicase DNA unwinding, fluorescence; Potency, µM (highest dose often 229 µM), without a hit: at the highest dose activity change, negative = inhibition, most hits filed as inhibitors; hit rate 28% among 610; note: nearly all actives have a fitted effect of over 45% in size
ADP FP counter = ADP displacement flagged in RECQ1 inhibitor counter-screen; ADP fluorescence polarization displacement counterscreen; hit rate 27% among 530; Potency, µM (titrated, usually from 228 µM), inactives show at the highest dose activity change, negative = inhibition, hits mostly inhibitors; shares compounds with RECQ1 inh-1; note: nearly all actives have a fitted effect of over 45% in size
RECQ1 inh-2 = RECQ1 helicase inhibition confirmed, round 2; AID 504841; recombinant RECQ1 DNA unwinding, red fluorescence; shares compounds with RECQ1 inh-1; Potency, µM (highest dose often 119 µM), for inactives: at the top dose activity, negative = inhibition, usual class: inhibitors; hit rate 15% among 1,100; note: nearly all actives have a fitted effect of over 50% in size
Active calls of the source: *; i = inactive; ? = inconclusive; . = no result given; [ ] = remark or other dose. Sampled rows, rich in hits. Any-hit rate of the full collection: about 0.87%. Calls come from the whole dose curve; as a rule, active = well fitted curve in the direction sought with a large enough effect; inconclusive = small, poorly fitted or top-dose-only effect, or another doubt; inactive = no such curve, though single readings can be large; an effect the other way counts as inactive or inconclusive. Unless noted, % is set by controls: 0 for no effect and ±100 for the full control effect; potency is the fitted concentration of half-maximal effect.

SMILES | APE1 inh-1 | RECQ1 inh-1 | FEN1 inhibitor | WRN inhibitor | BLM inh-1 | APE1 dye cs | EndoIV counter | APE1 inh-2 | APE1 FP inh | others
CCOC(=O)c1cc(-c2ccc(OC)cc2)nn1-c1ccccc1C(=O)O | 2.5µM* | 7.9µM* | 17% | -16% | -18% | . | . | 40µM* | . | RECQ1 conf=?;ADP FP counter=49%[91.9 µM];RECQ1 inh-2=?
CCN(C(=O)c1cc2c(=O)oc3ccccc3c2s1)c1ccc(C)c(C)c1 | . | . | -20% | . | -9% | . | . | . | .
O=c1c(NCCc2ccc(Cl)cc2)nccn1-c1ccccc1 | . | . | -2% | . | -3% | . | . | . | .
CC(=O)[C@]1(O)Cc2c(O)c3c(c(O)c2[C@@H](O[C@H]2C[C@H](N)[C@H](O)[C@H](C)O2)C1)C(=O)c1c(O)cccc1C3=O | 25µM* | 28µM* | . | . | 28µM* | i | . | 7.9µM* | 1.4µM* | RECQ1 conf=100µM*;ADP FP counter=0.89µM*
O=c1/c(=C/c2ccco2)sc2nc(-c3ccccc3Br)nn12 | 22µM* | 16µM* | 10% | ? | -21% | -1% | 32% | ? | -3% | RECQ1 conf=-12%[114 µM];ADP FP counter=-6%[91.9 µM];RECQ1 inh-2=?
O=C1CC(NC(=O)C(F)(F)F)=NN1c1ccccc1 | -2% | -1% | -20% | -7% | 0% | . | . | . | .
CCCN1C(=O)C(NC(C)=O)c2ccccc21 (centres undefined) | 0% | -9% | -4% | 3% | 1% | . | . | . | .
COc1ccc(OC)c(CCNC(=O)c2nn(C)c3c2CSc2ccccc2-3)c1 | . | . | 19% | . | 1% | . | . | . | .
CCC(=O)Nc1ccc2nc3c(=O)n(C)c(=O)n(C)c3nc2c1 | . | . | -21% | . | -5% | . | . | . | .
O=C(O)c1cc(O)c2c(c1)[C@H]([C@H]1c3cc(C(=O)O)cc(O)c3C(=O)c3c(O[C@@H]4OC(CO)C(O)C(O)C4O)cccc31)c1cccc(O[C@@H]3OC(CO)C(O)C(O)C3O)c1C2=O (some centres undefined) | . | 2µM* | . | . | 3.2µM* | . | -30%[57.1 µM] | 0.71µM* | . | RECQ1 conf=2.8µM*;ADP FP counter=7.1µM*
O=C(COCc1cc(-c2cccs2)on1)Nc1cccc(Cl)c1Cl | . | . | -5% | . | -7% | . | . | . | .
Cc1cc(Cl)c(OCCOCCN2CCCC(C)C2)c(Br)c1 (centres undefined) | 3% | -2% | 1% | 4% | 0% | . | . | . | .
O=C1NC(=S)SC1=C1CCCC1 | 10µM* | 7.9µM* | 79µM* | 45µM* | ? | 5% | 61% | ? | -4% | RECQ1 conf=?;ADP FP counter=45µM*
Cc1ccc(C)n1Cc1ccc(C(=O)O)cc1 | 3.5µM* | 7.1µM* | 4µM* | 2.8µM* | 85% | . | . | 14µM* | . | RECQ1 conf=20µM*
O=C(Cn1c(=O)n(Cc2ccco2)c(=O)c2c3c(sc21)CCCCC3)Nc1ccccc1 | 11µM* | 13µM* | ? | ? | 20µM* | ? | -5% | ? | -1% | BLM inh-2=?
COc1ccc(C2=CC3=C(Br)C(=O)C(C)(OC(=O)c4cccs4)C(=O)C3=CO2)cc1 (centres undefined) | 15% | -6% | ? | ? | -3% | . | . | . | .
COc1cccc(CNC(=O)CSc2ncc(S(=O)(=O)c3ccc(C)c(Cl)c3)c(=O)[nH]2)c1 | . | . | 4% | . | 2% | . | . | . | .
CCc1ccc(NC(=O)CSc2nc(NS(=O)(=O)c3ccccc3)cc(=O)[nH]2)cc1 | 7.9µM* | 13µM* | 6% | -6% | 16µM* | 3% | 16% | -10%[24.4 µM] | 0% | BLM inh-2=3%
CCc1ccc(NC(=O)c2sc3nc(C)cc(C)c3c2NC(=O)c2ccccc2OC)cc1 | . | . | 12% | . | -1% | . | . | . | .
O=C(Nc1nc2nccc(-c3ccccc3)n2n1)c1ccccc1 | -11% | -9% | 17% | -11% | -10% | . | . | -24% | .
COc1ccc(C(=O)Nc2ccc3nc(SCC(=O)N(C)c4ccccc4)sc3c2)cc1 | . | . | 34% | . | 1% | . | . | . | .
COc1ccccc1NC(=O)c1sc(-c2ccc(Cl)cc2)cc1N | . | . | -20% | . | -4% | . | . | . | .
O=C(NCC(O)CO)c1c(I)c(C(=O)NCC(O)CO)c(I)c(N(CCO)C(=O)CO)c1I (centres undefined) | 2%[21 µM] | . | . | . | . | . | . | . | .
COC(=O)c1cc(=O)c(O)c2c(O)c(O)ccc2c1 | 1.3µM* | 8.9µM* | . | . | ? | . | -17%[57.1 µM] | 7.1µM* | . | BLM inh-2=?
CCOc1ccccc1NS(=O)(=O)c1ccc2c(c1)CC(C)N2C(=O)C1CC1 (centres undefined) | . | . | -1% | . | -1% | . | . | . | .
O=C(O)c1ccc(-c2ccc(/C=C3\NC(=O)N(Cc4ccc(Cl)cc4)C3=O)o2)cc1 | -31% | 10% | -2% | -10%[11.6 µM] | -1% | . | . | ? | .
CC(=O)[C@]1(O)Cc2c(O)c3c(c(O)c2[C@@H](O[C@H]2C[C@H](N)[C@H](O)[C@H](C)O2)C1)C(=O)c1ccccc1C3=O | 20µM* | 28µM* | . | 32µM* | -56% | i | i | 16µM* | 2.8µM* | BLM inh-2=-72%;RECQ1 conf=35µM*;ADP FP counter=0.56µM*
Cc1c(C(=O)OCC2CCCO2)[nH]c2c1C(=O)CC(c1ccco1)C2 (centres undefined) | 7.1µM* | 25µM* | ? | 40µM* | 14µM* | -4% | ? | 4.5µM* | ? | BLM inh-2=18µM*

Screens: PubChem, National Center for Advancing Translational Sciences (NCATS)
